This test is described as follows: PubChem AID 651827. As to conditions: Ricerca radioligand binding panel, percent inhibition, at 10 µM, stronger effect = higher value.

Molecules are shown by their SMILES.

As for `CS(=O)(=O)N(CC(=O)NCC1CC1)c1cc(C(F)(F)F)ccc1Cl`, the inhibition (commonly the drop in the measured response relative to a control, in per cent) is -9%. Further, the inhibition (Adenosine A2A binding) was -8%. Where the note is “Adenosine A3 binding”, the inhibition came out at 1%. The inhibition (EGF receptor binding) is 14%. The inhibition (IL-1 receptor binding) was 15%. Besides, the inhibition (L-type Ca benzothiazepine site) is 48%. Besides, for the setting “L-type Ca dihydropyridine site”, the inhibition was found to be 36%. The inhibition (Melatonin MT1 binding) stood at 16%. In addition, for the setting “PAF receptor binding”, the inhibition was determined as 15%. Further, for the setting “Purinergic P2Y binding”, the inhibition turned out to be 20%. For the same compound, the inhibition (Serotonin transporter binding) was 15%. Further, where the note is “Thyroid hormone binding”, the inhibition is 16%. Besides, the inhibition (hERG binding) was -2%.
